# About 83,000 compounds went through this panel and 20% of them were active in at least one assay; those are over-represented in the sample as a whole.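 Assay: single dose, 48 h. Readout: percent growth (0 = no net growth; negative = cell death). Active: <10.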 Values without a mark were called inactive. Activity calls are given as the source filed them.
# System: MDA-MB-435 melanoma
# Assay: NCI-60 one-dose screen, 48 h (100 = growth as untreated, 0 = no growth, -100 = all killed)
# Conditions: 10 µM unless noted
row,Compound,growth
1,CC(=O)Nc1c(Cl)cc2c(c1Cl)Cc1ccccc1-2,122%
2,Clc1ccc(C2c3ccccc3-c3nccn32)c(Cl)c1 (stereo not given),89.6%
3,Cc1ccccc1NC(=O)N/C(N)=N/c1nc2ccccc2s1,-11.4% (active)
4,O=[N+]([O-])c1cc([N+](=O)[O-])c(N2CCCC2)cc1NN=C(c1ccc(O)cc1)c1ccc(O)cc1,76.1%
5,CCCCc1ccc(C(N)=O)nc1,106%
6,O=C(c1ccc(N2CCOCC2)cc1[N+](=O)[O-])N1CCOCC1,-32.2% (active)
7,Cc1cc(C)c(C(=O)c2cccs2)c(C)c1,122%
8,CC(C)N(Cc1ccccc1)c1c(Cl)ssc1=O,108%
9,c1ccc(-c2oc(-c3ccccc3)c3ccccc23)cc1,107%
10,N#Cc1c(-c2ccccc2)cc(-c2ccccc2)n(CC(=O)O)c1=O,-10.6% (active)
11,Oc1c(N=Nc2nn[nH]n2)ccc2ccccc12,67.7%
12,CCOC(=O)C(C(=O)OCC)C1CCCCC1,101%
13,CNCCCn1c2c(c3ccc(F)cc3c1=O)C(=O)c1cc(OC)cnc1-2,4.12% (active)
14,O=C1NC(=O)/C(=C/c2ccc(Cl)cc2Cl)N1,116%
15,Nc1c(C(=O)Nc2cccc(Cl)c2)sc2nc3c(cc12)C(O)CCC3 (stereo not given),-37.5% (active)
16,CCN(CC)CCCCCCCNc1c2ccc(Cl)cc2nc2ccc(OC)cc12,-78.9% (active)
17,Cn1c(N2N=C(c3ccc(Cl)cc3)CC2c2ccccc2)nc(-c2ccccc2)c(C#N)c1=O (stereo not given),83.6%
18,C[C@H]1C(=O)N2c3ccccc3[C@@]3(O)C[C@@H](n4cnc5ccccc5c4=O)C(=O)N1[C@@H]23,109%
19,O=C1/C(=C\c2coc3ccccc3c2=O)c2ccccc2N1c1c(Cl)cccc1Cl,14.5%
20,Oc1c(Cl)cc(Cl)c(Cl)c1Cc1c(O)c(Cl)cc(Cl)c1Cl,10.4%

row,Compound,growth
1,COc1ccc(C2=NN(C(N)=S)C(c3ccc4c(c3)OCO4)C2)cc1 (stereo not given),3.04% (active)
2,CC[C@H]1CN2CCc3cc(OC)c(OC)cc3C2C[C@@H]1CC1NCCc2cc(OC)c(OC)cc21 (stereo not given in full),-71.2% (active)
3,COc1cccc(C2=NN(C(C)=O)C(c3cc(OC)c(OC)c(OC)c3)C2)c1 (stereo not given),-28.2% (active)
4,CC(=O)O[C@H]1CC[C@@]2(C)C(=CC[C@@H]3[C@@H]2CC[C@]2(C)C(c4cccnc4)=CC[C@@H]32)C1,34.5%
5,Cc1cc2c(cc1C)[n+](Cc1ccc3ccccc3c1)cn2Cc1ccc2ccccc2c1,-82.8% (active)
6,N/C(=N\C(N)=N\c1nc2ccccc2s1)c1ccnc(Cl)c1,-34.9% (active)
7,CC(=O)OC1Oc2cc(C)c(C)cc2-c2oc(=O)c(-c3ccccc3)cc21 (stereo not given),-19.6% (active)
8,O=C(N/N=C/c1cccc(O)c1O)c1ccccc1,28.8%
9,CN[C@@H]1C(OC2[C@H](O[C@H]3[C@H](O)[C@@H](O)[C@H](N=C(N)N)[C@@H](O)[C@@H]3N=C(N)N)OC(C)[C@]2(O)CO)OC(CO)C(O)C1O (stereo not given in full),102%
10,CN(C)c1ccc(-c2nc3ncc(Br)cc3o2)cc1,115%
11,O=C(C(=O)N1CCOCC1)c1cn(CCCn2cc(C(=O)C(=O)N3CCOCC3)c3ccccc32)c2ccccc12,111%
12,C[N+]1(C)C2CC[C@@H]1CC(OC(=O)C(O)c1ccccc1)C2 (stereo not given in full),99.1%
13,Cn1ccnc1C(=O)/C=C/c1ccc(C(=O)Nc2nc3ccccc3[nH]2)cc1,18.8%
14,COc1ccc(/C=C2\CCc3ccccc3C2=O)cc1,9.53% (active)
15,CCSc1nc(Nc2ccc(S(=O)(=O)Nc3ccon3)cc2)c(C#N)c(-c2cccc(Br)c2)n1,102%
16,COc1ccc(C2CC(c3ccc4c(c3)OCO4)=NN2C=O)cc1 (stereo not given),110%
17,CSc1nc2nc3c(c(-c4ccc(C)cc4)c2c(=O)[nH]1)CN(C)C/C3=C\c1ccc(C)cc1,91.8%
18,O=c1oc2c(cc1-c1ccc([N+](=O)[O-])cc1)C(O)Oc1ccccc1-2 (stereo not given),89.3%
19,COc1ccccc1-n1c(-c2ccc(O)cc2C)cn2c3c(=O)[nH]c(=O)n(C)c3nc12,101%
20,CCOc1cc(/C=C/C(=O)CC(=O)/C=C/c2ccc(OC(=O)CNCCN(CC)CC)c(OCC)c2)ccc1OC(=O)CNCCN(CC)CC,-21.6% (active)

# System: SW-620 colon
# Assay: as above
# Conditions: 10 µM unless noted
row,Compound,growth
1,CC(=O)Nc1c(Cl)cc2c(c1Cl)Cc1ccccc1-2,103%
2,Clc1ccc(C2c3ccccc3-c3nccn32)c(Cl)c1 (stereo not given),85.4%
3,Cc1ccccc1NC(=O)N/C(N)=N/c1nc2ccccc2s1,25.8%
4,O=[N+]([O-])c1cc([N+](=O)[O-])c(N2CCCC2)cc1NN=C(c1ccc(O)cc1)c1ccc(O)cc1,107%
5,CCCCc1ccc(C(N)=O)nc1,-90% (active)
6,O=C(c1ccc(N2CCOCC2)cc1[N+](=O)[O-])N1CCOCC1,93.1%
7,Cc1cc(C)c(C(=O)c2cccs2)c(C)c1,107%
8,CC(C)N(Cc1ccccc1)c1c(Cl)ssc1=O,110%
9,c1ccc(-c2oc(-c3ccccc3)c3ccccc23)cc1,109%
10,N#Cc1c(-c2ccccc2)cc(-c2ccccc2)n(CC(=O)O)c1=O,32.8%
11,Oc1c(N=Nc2nn[nH]n2)ccc2ccccc12,101%
12,CCOC(=O)C(C(=O)OCC)C1CCCCC1,104%
13,CNCCCn1c2c(c3ccc(F)cc3c1=O)C(=O)c1cc(OC)cnc1-2,-2.67% (active)
14,O=C1NC(=O)/C(=C/c2ccc(Cl)cc2Cl)N1,102%
15,Nc1c(C(=O)Nc2cccc(Cl)c2)sc2nc3c(cc12)C(O)CCC3 (stereo not given),43.9%
16,CCN(CC)CCCCCCCNc1c2ccc(Cl)cc2nc2ccc(OC)cc12,-52.9% (active)
17,Cn1c(N2N=C(c3ccc(Cl)cc3)CC2c2ccccc2)nc(-c2ccccc2)c(C#N)c1=O (stereo not given),77.1%
18,C[C@H]1C(=O)N2c3ccccc3[C@@]3(O)C[C@@H](n4cnc5ccccc5c4=O)C(=O)N1[C@@H]23,107%
19,O=C1/C(=C\c2coc3ccccc3c2=O)c2ccccc2N1c1c(Cl)cccc1Cl,35%
20,Oc1c(Cl)cc(Cl)c(Cl)c1Cc1c(O)c(Cl)cc(Cl)c1Cl,16.7%

row,Compound,growth
1,COc1ccc(C2=NN(C(N)=S)C(c3ccc4c(c3)OCO4)C2)cc1 (stereo not given),1.46% (active)
2,CC[C@H]1CN2CCc3cc(OC)c(OC)cc3C2C[C@@H]1CC1NCCc2cc(OC)c(OC)cc21 (stereo not given in full),-20.3% (active)
3,COc1cccc(C2=NN(C(C)=O)C(c3cc(OC)c(OC)c(OC)c3)C2)c1 (stereo not given),17.3%
4,CC(=O)O[C@H]1CC[C@@]2(C)C(=CC[C@@H]3[C@@H]2CC[C@]2(C)C(c4cccnc4)=CC[C@@H]32)C1,76.4%
5,Cc1cc2c(cc1C)[n+](Cc1ccc3ccccc3c1)cn2Cc1ccc2ccccc2c1,-84.1% (active)
6,N/C(=N\C(N)=N\c1nc2ccccc2s1)c1ccnc(Cl)c1,16.8%
7,CC(=O)OC1Oc2cc(C)c(C)cc2-c2oc(=O)c(-c3ccccc3)cc21 (stereo not given),16.3%
8,O=C(N/N=C/c1cccc(O)c1O)c1ccccc1,33.5%
9,CN[C@@H]1C(OC2[C@H](O[C@H]3[C@H](O)[C@@H](O)[C@H](N=C(N)N)[C@@H](O)[C@@H]3N=C(N)N)OC(C)[C@]2(O)CO)OC(CO)C(O)C1O (stereo not given in full),104%
10,CN(C)c1ccc(-c2nc3ncc(Br)cc3o2)cc1,99.3%
11,O=C(C(=O)N1CCOCC1)c1cn(CCCn2cc(C(=O)C(=O)N3CCOCC3)c3ccccc32)c2ccccc12,115%
12,C[N+]1(C)C2CC[C@@H]1CC(OC(=O)C(O)c1ccccc1)C2 (stereo not given in full),109%
13,Cn1ccnc1C(=O)/C=C/c1ccc(C(=O)Nc2nc3ccccc3[nH]2)cc1,5.35% (active)
14,COc1ccc(/C=C2\CCc3ccccc3C2=O)cc1,66.9%
15,CCSc1nc(Nc2ccc(S(=O)(=O)Nc3ccon3)cc2)c(C#N)c(-c2cccc(Br)c2)n1,110%
16,COc1ccc(C2CC(c3ccc4c(c3)OCO4)=NN2C=O)cc1 (stereo not given),104%
17,CSc1nc2nc3c(c(-c4ccc(C)cc4)c2c(=O)[nH]1)CN(C)C/C3=C\c1ccc(C)cc1,103%
18,O=c1oc2c(cc1-c1ccc([N+](=O)[O-])cc1)C(O)Oc1ccccc1-2 (stereo not given),91.9%
19,COc1ccccc1-n1c(-c2ccc(O)cc2C)cn2c3c(=O)[nH]c(=O)n(C)c3nc12,94.7%
20,CCOc1cc(/C=C/C(=O)CC(=O)/C=C/c2ccc(OC(=O)CNCCN(CC)CC)c(OCC)c2)ccc1OC(=O)CNCCN(CC)CC,-58.1% (active)
